SMILES strings stand for the structures.

This passage reports composite z-score and z-score results from PubChem BioAssay.

The test system of test [1] is Human papillomavirus type 1a protein E7 (residues 44-93). In words: HPV1a E7 fragment binders on microarrays, primary screen, biochemical, small-molecule microarray, residues 44-93, 635 nm fluorescence (AID 1108).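 Further: E7 fragment applied at 1 µg/mL in TBST for 1 h at 4 C; score combines spot fluorescence with its signal to noise ratio.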 The settings on record: small-molecule microarray binding, fluorescence 635 nm; higher = more signal.
Test [2] can be described thus: modulators of HCV replicon luciferase signal, primary screen, HCV replication inhibitor project, Huh7 cells, luciferase reporter (AID 1109).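 Further: huh7 hepatoma cells harbouring a luciferase neomycin HCV replicon reporter; luciferase luminescence as measure of HCV replicon replication; test concentration not given here.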 The note with it: 48 h, higher = more signal. (In general: Replicon systems follow genome replication, usually without infectious particles.)
The target in test [3] is Left-right determination factor 2 (Homo sapiens) (UniProt O00292). In words: LEFTY2 binders on small-molecule microarrays, primary screen, biochemical, small-molecule microarray, 635 nm fluorescence scan (AID 1110). The note with it: LEFTY2 binding, higher = more signal.
Test [4] has as its target Calmodulin-1 (Homo sapiens) (UniProt P0DP23). In words: CALM1 binders on microarrays, EGTA buffer, profiling panel, biochemical, small-molecule microarray, Cy5-labelled CALM1 (AID 1111).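 Further: labelled calmodulin applied in Tris saline Tween buffer holding calcium plus EGTA and DTT.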 The settings on record: Cy5-CALM1 binding fluorescence, higher = more signal.
The target is the same in test [5]. Kind of test: calcium-bound CALM1 binders on microarrays, profiling panel, artefact control for SMM control-protein annotation, biochemical, small-molecule microarray, Cy5-labelled CALM1, plus calcium (AID 1112).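 Further: score merges spot fluorescence with signal to noise from triplicate slides.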 The note with it: Cy5-CALM1 binding fluorescence, higher = more signal.
A short description of test [6]: small-molecule microarray binders of probe aWnt5a, primary screen, biochemical, biotinylated probe, 635/667 nm fluorescence (AID 1113).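 Further: score merges 667 nm fluorescence intensity with signal-to-noise per printed feature.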 The settings on record: higher = more signal.
A short description of test [7]: small-molecule microarray binders of probe aShh, primary screen, biochemical, biotinylated probe, 635/667 nm fluorescence (AID 1114).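 Further: probe is biotin-labelled aShh protein from a stem cell growth factor screen; measures binding of labelled protein to compounds printed on the slide; score merges feature fluorescence at 667 nm with signal-to-noise.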 The note with it: higher = more signal.
Test [8] in a line: small-molecule microarray binders of probe aNog, primary screen, biochemical, biotinylated probe, 635/667 nm fluorescence (AID 1115).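 Further: probe is biotinylated aNog protein used at 0.15 µg/mL for 1 h at 4 C; z-score combines 667 nm fluorescence of each spot with its signal to noise.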 The settings on record: higher = more signal.
Test [9] addresses Torsin-1A-interacting protein 1 (Homo sapiens) (UniProt Q5JTV8). In words: LAP1 binders from COS7 cell lysate, primary screen, small-molecule microarray, 635/667 nm fluorescence (AID 1116). The settings on record: COS7-hLAP1 lysate binding, 635 nm fluorescence, higher = more signal.
For test [10], the target named is Alpha-bungarotoxin (Bungarus multicinctus) (UniProt P60615). In words: alpha-bungarotoxin binders on microarray, profiling panel, artefact control for SMM control protein annotation, biochemical, small-molecule microarray, Alexa647 label, 635/667 nm fluorescence (AID 1117). The settings on record: alpha-BTX-A647 binding fluorescence, higher = more signal.
Chain of Alpha-bungarotoxin (Bungarus multicinctus) (P60615 whole entry, looked up): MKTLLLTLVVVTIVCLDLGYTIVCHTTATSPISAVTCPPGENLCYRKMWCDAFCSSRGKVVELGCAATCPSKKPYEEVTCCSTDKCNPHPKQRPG

Chain of Torsin-1A-interacting protein 1 (Homo sapiens) (Q5JTV8 whole entry, looked up): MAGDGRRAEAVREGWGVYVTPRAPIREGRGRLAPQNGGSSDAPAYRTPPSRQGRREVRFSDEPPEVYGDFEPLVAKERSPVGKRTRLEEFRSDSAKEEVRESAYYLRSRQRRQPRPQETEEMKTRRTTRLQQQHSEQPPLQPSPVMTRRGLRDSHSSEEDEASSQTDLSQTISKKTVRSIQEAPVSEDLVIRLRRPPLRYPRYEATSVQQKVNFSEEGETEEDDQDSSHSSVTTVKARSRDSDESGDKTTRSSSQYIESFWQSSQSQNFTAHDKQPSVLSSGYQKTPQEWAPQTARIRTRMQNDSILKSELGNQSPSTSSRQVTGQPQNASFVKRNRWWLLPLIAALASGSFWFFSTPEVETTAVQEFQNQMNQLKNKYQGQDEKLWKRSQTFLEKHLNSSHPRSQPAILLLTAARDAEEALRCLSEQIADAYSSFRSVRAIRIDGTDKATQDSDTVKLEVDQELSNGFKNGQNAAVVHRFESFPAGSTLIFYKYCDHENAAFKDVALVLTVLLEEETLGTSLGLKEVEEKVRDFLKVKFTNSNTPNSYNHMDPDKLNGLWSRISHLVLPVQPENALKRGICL
Chain of Left-right determination factor 2 (Homo sapiens) (O00292 whole entry, looked up): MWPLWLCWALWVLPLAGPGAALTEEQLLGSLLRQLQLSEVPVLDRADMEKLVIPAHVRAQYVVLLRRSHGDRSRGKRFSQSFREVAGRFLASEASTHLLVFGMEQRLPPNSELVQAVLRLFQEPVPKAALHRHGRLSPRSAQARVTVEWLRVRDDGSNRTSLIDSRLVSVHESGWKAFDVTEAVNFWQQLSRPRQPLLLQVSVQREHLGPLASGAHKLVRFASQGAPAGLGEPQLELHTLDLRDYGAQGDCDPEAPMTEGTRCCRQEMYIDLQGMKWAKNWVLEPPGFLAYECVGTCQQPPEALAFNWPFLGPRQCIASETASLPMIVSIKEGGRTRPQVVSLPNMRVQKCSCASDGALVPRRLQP

As to `C=CCC(OC(C)=O)[C@@H]1[C@@H](N(Cc2ccc(-c3cccc(C(F)(F)F)c3)o2)C(=O)Cc2ccc(F)cc2)c2cc(OCCCO)ccc2N1C(=O)Cc1ccc2ccccc2c1` (stereo not given in full), the composite z-score in [1] is -0.97; in [3], -0.511; in test [4], -0.599; in test [5], 0.218; in [6], -0.0684; in test [7], 0.0684. Besides, the composite z-score in test [8] is -0.352; in [9], -0.016; in test [10], -0.772. Also, in [2], the z-score amounted to 0.022.

For `COC(=O)[C@@]1(Cc2ccccc2)[C@H]2c3cc(C(=O)N(C)C)n(CCO)c3C[C@H]2CN1C(=O)c1ccccc1`, the composite z-score in [1] came out at 0.56; in [3], 0.145; in test [4], 2.07; in test [5], 1.27; in [6], 0.0511; in test [7], 0.0005. The composite z-score in test [8] is 0.623; in [9], 0.952; in test [10], 0.723. Moreover, the z-score in test [2] was -0.766.

For the compound `C[C@@H]1NC(=O)C([C@@H](C)OCc2ccccc2)NC(=O)[C@@]23C(=O)N[C@@H](Cc4ccccc4)C2[C@H](C)[C@@]2(C)O[C@H]2C3/C=C/C/C=C\CNC1=O` (stereo not given in full), the composite z-score is -0.663 in test [1]; -0.238 in test [3]; -1.17 in test [4]; -1.85 in test [5]; -0.172 in test [6]; 0.299 in test [7]. Moreover, the composite z-score in test [8] was -0.423; in [9] it was -0.215; in [10] it was -0.0334. This compound also displayed a z-score in test [2] of -0.914.

Turning to `O=C(NC1CC1)[C@@H]1c2ccccc2C(=O)N(CC23CC4CC(CC(C4)C2)C3)[C@H]1c1ccc(CO)cc1`, the composite z-score in test [1] was 1.36; in test [3] it was 1.13; in [4], 0.609; in test [5] it was -0.657; in test [6] it was -0.096; in test [7], -0.138. For the same compound, the results for the composite z-score in test [8], in [9] and in [10] were -0.541, 0.755 and 0.428, respectively. In [2], the z-score was -1.22.

Take `COC(=O)[C@@]1(Cc2ccccc2)[C@H]2c3cc(C(=O)N(C)C)n(Cc4ccc(C(F)(F)F)nc4)c3C[C@H]2CN1C(=O)c1ccccc1`: the composite z-score is 1.49 in test [1]; -0.287 in test [3]; 1.9 in test [4]; 1.14 in test [5]; 0.223 in [6]; 0.941 in test [7]. Also, the composite z-score in test [8] was 2.05; in test [9] it was 1.91; in test [10] it was 0.82. Besides, the z-score in test [2] was -1.3.

With `COC(=O)[C@@]1(Cc2ccc(OC)cc2)[C@H]2c3cc(C(=O)N4CCCC4)n(CCn4cc([N+](=O)[O-])nc4C)c3C[C@H]2CN1C(=O)c1ccccc1`, the composite z-score in test [1] stood at 0.0832; in test [3] it was 0.277; in test [4], 2.72; in test [5], 1.21; in test [6] it was 1.19; in test [7], 2.51. In addition, the composite z-score in [8] turned out to be 3.12; in [9], 1.98; in test [10], 0.299. The compound also showed a z-score in test [2] of -0.432.

As for `COC(=O)C(CC#Cc1ccc2c(c1)[C@]1(C(=O)N2)[C@H](c2ccccc2OCCO)N2[C@H](c3ccccc3)[C@H](c3ccccc3)OC(=O)[C@H]2[C@@H]1C(=O)N1CCc2cc(OC)c(OC)cc2C1)C(=O)OC`, the composite z-score in [1] is 1.37; in [3] it was 0.541; in [4] it was 0.0823; in test [5], -0.34; in test [6], -0.117; in [7] it was -0.0626. Also, the composite z-score in [8] is -0.259; in test [9], 1.68; in [10], 0.647. This compound displayed a z-score in test [2] of -1.68.

Turning to `C[C@@H]1ON(c2ccc(I)cc2)[C@H](c2cccc(NC(=O)OCC3c4ccccc4-c4ccccc43)c2)[C@H]1C(=O)N1C(=O)OC[C@H]1Cc1ccccc1`, the composite z-score is 0.531 in test [1]; 0.678 in test [3]; 0.224 in [4]; -0.435 in [5]; -0.142 in [6]; -0.0866 in [7]. In addition, the values for the composite z-score in test [8], in test [9] and in test [10] were -0.285, 0.246 and -0.0652, respectively. The z-score in [2] is -0.31.

Turning to `COc1ccc([Si](C)(C)[C@@H]2[C@@H](CC(=O)N(CCO)Cc3ccccc3)O[C@]3(C(=O)N(Cc4ccc(N5C(=O)c6cccc7cccc5c67)cc4)c4ccccc43)[C@H]2C)cc1`, the composite z-score in [1] was 0.749; in [3], 0.495; in [4] it was 0.553; in test [5], 0.822; in [6] it was -0.124; in test [7] it was 0.0725. The composite z-score in [8] was found to be 0.189; in test [9] it was 0.762; in test [10] it was 2.24. This compound also returned a z-score in [2] of -4.47.

Regarding `CCCCC(=C=CC[C@H](O)c1ccc(CO)o1)CCO`, the composite z-score in [1] was 0.906; in test [3] it was 0.346; in test [4], 0.155; in [5], -0.363; in [6] it was -0.124; in test [7], 0.137. Besides, the figures for the composite z-score in [8], in [9] and in test [10] were 0.2, 0.906 and 0.221, respectively. This compound showed a z-score in test [2] of -0.401.

With `CCCC=C(CCC)[C@@H](NC(=O)c1ccc(C(F)(F)F)cc1)c1ccc(C(F)(F)F)cc1`, the composite z-score in test [1] is 1.36; in test [3], -0.203; in test [4], 1.72; in test [5], 1.09; in test [6], 0.253; in [7], 0.778. The figures for the composite z-score in test [8], in [9] and in test [10] were 1.78, 0.926 and 0.942, respectively. Also, the z-score in [2] was -1.5.

Regarding `O=C1C=C(c2ccccc2)C(=O)C2=C1CC([C@H]1Oc3ccccc3S(=O)(=O)N3CCC[C@@H]13)=CC2`, the composite z-score was 0.529 in [1]; 0.0208 in test [3]; 0.042 in test [4]; -0.207 in test [5]; -0.124 in test [6]; -0.304 in [7]. In addition, the composite z-score in test [8] was -0.172; in [9], 0.0279; in test [10] it was 0.0221. Moreover, the z-score in [2] was -3.98.

As for `CO[C@H]1O[C@H](CO)[C@@H](OC(=O)Nc2ccc3c(c2)OCO3)[C@H](OC(=O)Nc2ccccc2-c2ccccc2)[C@H]1OC(=O)Nc1ccccc1-c1ccccc1`, the composite z-score is 1.08 in [1]; -0.0829 in test [3]; 1.54 in test [4]; -0.243 in test [5]; 0.288 in [6]; -0.273 in [7]. Also, the composite z-score in test [8] was determined as 0.747; in test [9], 2.06; in test [10], 0.557. Further, in test [2], the z-score was -3.79.
